Source: PubChem BioAssay
Hits are enriched below; roughly 21% of the tested compounds scored in any of these assays.
Pf growth 48h: P. falciparum growth inhibition at 48 hours (one generation); P. falciparum luciferase growth in erythrocytes, 48 h; Potency, µM (titrated, usually from 28.7 µM), actives largely listed as inhibitors; actives 5.9% (n = 310,000); AID 504832
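Read-out is firefly luciferase luminescence from an integrated reporter in P. falciparum, so falling signal marks reduced parasite growth. Infected erythrocytes were at 2% hematocrit and 0.1% parasitemia (final) in Albumax-supplemented RPMI 1640.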
Pf growth 96h: P. falciparum growth inhibition at 96 hours | Potency, µM (top dose mostly 28.7 µM), actives largely listed as inhibitors | P. falciparum luciferase reporter growth, 96 h | actives 6.9% (n = 320,000) | AID 504834
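Erythrocytes infected with luciferase-expressing P. falciparum were dispensed at 2% hematocrit and 0.05% parasitemia (final), then incubated with compounds 96 hours at 37 C in 5% CO2. Luminescence after detection reagent addition reported growth.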
CHX counter: counter-screen hit for Shiga toxin inhibitors, cycloheximide. cell reporter, cycloheximide protein synthesis inhibition counterscreen. max response, %. actives 12% (n = 300,000). AID 2314; in the data active means max response mostly above about 13%, no sharp cut-off; inactive means mostly below about 14%; further: read at 38.3 µM for the half of the compounds with a filed dose
Sm TGR inh: S. mansoni TGR enzyme inhibition; purified TGR, DTNB reduction, TNB absorbance 405 nm; Potency, µM (highest dose often 114 µM), actives largely listed as inhibitors; actives 3% (n = 360,000); AID 485364; further: nearly all actives have a fitted effect of over 60% in size
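TGR 20 nM + NADPH 100 uM (dispensed conc.), cpd preinc 15 min RT; start with NADPH (500 uM addition) then DTNB (15 mM addition). Kinetic TNB absorbance, 405 nm filter. Four-parameter Hill fit across titration.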
NS1 inh: inhibitors of influenza NS1 protein function; Potency, µM (doses to about 46.1 µM); actives 0.4% (n = 270,000); AID 2326; calls by dose curve; further: actives are rising curves; nearly all actives have a fitted effect of over 50% in size
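Recovery from NS1-induced slow growth read by OD600 in budding yeast switched to galactose assay medium (pH 6.0, -URA) at 1:100 dilution. Compound 23 nl per well; the matching strain lacking NS1 serves as control.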
Shiga inhibitor: Shiga toxin inhibition | Vero cells, Shiga toxin protein synthesis inhibition reporter | actives 9.2% (n = 290,000) | AID 2315 | inhibition, % at 38.7 µM; in the data active means inhibition mostly above about 28%, no sharp cut-off; inactive means mostly below about 43%
A number is an active result; - = inactive; ? = inconclusive; . = no result shown; [ ] = remark or other dose. Unless noted, the call rests on the fitted dose curve; in most records, active means well fitted curve in the direction sought with a large enough effect; inconclusive means small, poorly fitted or top-dose-only effect, or another doubt; inactive means no such curve, though single readings can be large; an effect the other way counts as inactive or inconclusive.

SMILES	Pf growth 48h	Pf growth 96h	CHX counter	Sm TGR inh	NS1 inh	Shiga inhibitor
O=[N+]([O-])c1cc(S(=O)(=O)/N=C(/c2ccccc2)N2CCOCC2)ccc1Cl	-	-	-	44.7µM	.	-
CN1CCN(Cc2cc(C(C)(C)C)c(O)c(C(C)(C)C)c2)CC1	.	-	-	3.5µM	-	-
CC(C)[C@H]1C(=O)N2CCC[C@H]2[C@]2(O)O[C@](NC(=O)[C@@H]3C=C4c5cccc6[nH]cc(c56)C[C@H]4N(C)C3)(C(C)C)C(=O)N12	5.86µM	7.38µM	-	7.94µM	?	-
Cc1c(C(=O)c2ccccc2)c2ccccc2n1C	-	-	-	-	-	-
CCOc1ccc(CCNC(=O)CCCc2nnc3n(CC)c(=O)c4sccc4n23)cc1OCC	.	.	.	-	.	.
COc1ccccc1C(CNC(=O)C1CC(=O)N(Cc2ccccc2)C1)N1CCCC1 (centres undefined)	?	?	.	-	.	.
CC1CCCCN1C(=O)c1ccc2c(c1)N(Cc1ccc(F)cc1)C(=O)c1ccccc1S2(=O)=O (centres undefined)	.	.	.	-	.	.
Cc1nc2cc(F)ccc2n1C1CCN(Cc2nnnn2CCc2ccccc2)CC1	9.28µM	?	-	-	-	-
O=C(NCCCN1CCOCC1)C1COc2ccccc2O1 (centres undefined)	-	-	-	-	-	-
Cn1c(N)c(S(=O)(=O)N2CCN(c3ccccc3Cl)CC2)c(=O)n(C)c1=O	-	?	-	-	-	-
CC1CN(C2CCN(C(=O)COc3ccc(Cl)cc3)CC2)CC(C)O1 (centres undefined)	.	?	-	-	-	-
CC1c2nc3ccccc3n2C(CC(=O)NC2CC2)C(=O)N1Cc1ccccc1 (centres undefined)	-	?	-	-	.	-
CCC(c1ccccc1)c1nc(-c2ccccn2)no1 (centres undefined)	-	-	-	-	-	-
CC(C)c1ccc2[nH]c3c(c2c1)CCC/C3=N\NC(=O)c1ccncc1	?	?	-	-	-	-
O=S(=O)(c1cnc[nH]1)N1CCc2ccccc21	-	8.28µM	-	-	-	-
Cc1cc(NC(=O)C(C)C)n(-c2nc3ccccc3s2)n1	-	-	31.4	-	.	68.6
CCOC(=O)C1(Cc2ccccc2C(F)(F)F)CCN(C2CCN(C(C)=O)CC2)CC1	9.28µM	?	-	-	-	-
CN(C)S(=O)(=O)c1cccc(NC(=O)CN2C(=O)NC3(CCc4ccccc4C3)C2=O)c1 (centres undefined)	-	-	-	-	-	-
COc1cc(/C=C/C(=O)OCC(=O)Nc2cc(C)on2)ccc1OCC#N	-	-	.	-	.	.
O=C(NCCc1ccc(C(F)(F)F)cc1)C1COc2ccccc2O1 (centres undefined)	-	-	42	-	-	112
CCOC(=O)c1cc(-c2ccco2)nc2c1c(C)nn2-c1ccccc1	9.3µM	-	-	8.9µM	-	-
O=C(/C=C/c1ccco1)Nc1cccnc1Cl	-	-	46	5.6µM	-	157
COc1ccc(C2C(C(C)=O)=C(O)C(=O)N2CCO)c(OC)c1 (centres undefined)	-	11.7µM	-	-	-	-
CCOC(=O)c1ccc(N2C(=O)CC(N3CC=C(c4ccc(F)cc4)CC3)C2=O)cc1 (centres undefined)	?	.	-	5.6µM	-	-
NC(=O)C1=C[C@@H](c2ccc(C(F)(F)F)cc2)C[C@@H](OCc2ccc(CO)cc2)O1	-	-	-	-	-	-
SMILES	Pf growth 48h	Pf growth 96h	CHX counter	Sm TGR inh	NS1 inh	Shiga inhibitor
COc1ccccc1NC(=O)CSc1nc2ccccc2nc1N1CC(C)OC(C)C1 (centres undefined)	?	?	-	-	?	-
O=C1CC(NCc2ccco2)C(=O)N1CCc1ccccc1 (centres undefined)	-	.	-	-	-	-
COc1cccc(OCc2cc(C(=O)NC3CCOCC3)no2)c1	-	-	45.9	-	-	81.8
O=C(NCc1n[nH]c(=S)n1-c1ccccc1)c1ccco1	-	-	-	?	-	-
O=C(NCCc1c[nH]c2ccccc12)OCCSS(=O)(=O)O	-	11.7µM	-	-	-	-
COc1cccc([C@@H]2CC=C(C(=O)O)[C@H](c3ccccc3)N2S(=O)(=O)c2ccc(C)cc2)c1	?	?	.	-	.	.
CCCOc1ccccc1C1NC(=O)NC(C)=C1C(=O)OCCOC(C)C (centres undefined)	?	12µM	-	-	-	-
COc1ccccc1Nc1c2c(nc3ccc(NC(=O)c4ccc(N(C)C)cc4)cc13)CCCC2	.	.	.	-	.	.
C#CCNC(=O)C1=C[C@H](c2ccc(C(F)(F)F)cc2)C[C@H](OCc2ccc(CO)cc2)O1	?	?	-	40µM	-	-
Cc1noc(C)c1COC(=O)c1ccc(-c2nc3ccccc3s2)s1	-	?	18	-	-	73
Cc1ccc(NC(=S)N(CCCN2CCOCC2)Cc2cccnc2)cc1C	-	-	-	-	-	-
Cc1ccc(C(=O)NC(=C(Cl)Cl)S(=O)(=O)c2ccccc2)cc1	-	-	103	-	-	161
O=C1CC(N2CCc3ccccc32)C(=O)N1c1ccc(F)cc1 (centres undefined)	-	?	-	-	-	-
COc1ccc(OC)c(CNC(=O)Cc2ccc(NC(=O)N3CCCCc4ccccc43)cc2)c1	.	.	.	-	.	.
COc1cc(C)ccc1OCCOc1c(C)cccc1Cl	-	-	24	-	-	57
CCc1ccc(NC(=O)c2ccccc2NC(=O)C2CCCO2)cc1 (centres undefined)	.	-	65	-	-	-
C/C(=N\NC(=O)c1nc2ccccn2c1C)c1cccc([N+](=O)[O-])c1	?	-[5.75 µM]	-	-	.	-
CN(C)c1ccc(C2=NOC(CN3C(=O)c4ccccc4S3(=O)=O)C2)cc1 (centres undefined)	-	-	55.5	-	-	70.6
O=C(Nc1ccnn1C1CCN(C(=O)c2ccccc2C(F)(F)F)CC1)C1CC1	-	-	27	-	?	-
C#CCNC(=O)C1=C[C@@H](C)C[C@@H](OCc2ccc(CO)cc2)O1	-	-	-	-	-	-
Cc1cccc(C(c2sc3nc(-c4ccco4)nn3c2O)N2CCOCC2)c1 (centres undefined)	.	.	.	-	.	.
CCOC(=O)c1cnn(-c2ccc(C)cc2)c1N	.	-	33	-	-	75
COC(=O)c1[nH]c2ccccc2c1NC(=O)C(C)N1CCN(C(=O)c2ccco2)CC1 (centres undefined)	?	10µM	-	-	-	-
CCN1C=C(C(=O)OC)C(c2cccc(OC)c2OC)C(C(=O)OC)=C1	?	-	-	-	.	-
O=C(Nc1cccc(C(F)(F)F)c1)Nc1ccc2snnc2c1	.	.	.	-	.	.
CCOc1ccc(NC(=O)Nc2ccc3nsnc3c2)cc1	-	-	32.6	-	-	-
Cc1ccc(NC(=O)C2CCCCC2)c(O)c1	-	-	21	-	-	-
CCOCc1cnc(C)nc1NCC(=O)c1c(C)[nH]c2cc(C)ccc12	0.83µM	0.29µM	-	-	-	-
COc1ccc(Cl)cc1/C=C(\C#N)C(N)=O	-	-	-	-	-	-
